Source: PubChem BioAssay (NCI)
This is part of a sample that, as a whole, favours compounds with a hit. Of some 79,000 tested, about 15% had one in any assay. A number with no mark means an inactive call. Activity calls are given as the source filed them. Cut-off read from the data, not from the text of the source: active = growth inhibition above about 70%; inactive = the rest.

Tests used:
[1] = NCI Yeast Anticancer Drug Screen. Data for the rad50 strain (AID 155);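 note: 0% = growth of vehicle-only cultures of the same strain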; settings: S. cerevisiae rad50 strain growth inhibition, stronger effect = higher value
Outline: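 Genetically altered yeast (DNA repair pathway); compound treatment; growth inhibition vs vehicle ctrl.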

[2] = NCI Yeast Anticancer Drug Screen. Data for the mec2-1 strain (AID 157); settings: S. cerevisiae mec2-1 strain, stronger effect = higher value
Outline: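 Yeast mec2-1 mutant treated with compound. Readout: growth inhibition vs vehicle controls.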

[3] = NCI Yeast Anticancer Drug Screen. Data for the sgs1 mgt1 strain (AID 161);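 note: 0% = growth of cultures given vehicle only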; settings: S. cerevisiae sgs1 mgt1 strain, stronger effect = higher value
Outline: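 Test agents were incubated with a DNA-repair-mutant yeast strain. Growth was then read and compared against vehicle-treated controls.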

[4] = NCI Yeast Anticancer Drug Screen. Data for the cln2 rad14 strain (AID 165);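 note: 0% = growth equal to vehicle treated cultures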; settings: S. cerevisiae cln2 rad14 strain, stronger effect = higher value
Outline: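 cln2 rad14 yeast strain; compound exposure; growth inhibition read vs vehicle controls.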

[5] = NCI Yeast Anticancer Drug Screen. Data for the bub3 strain (AID 167); settings: S. cerevisiae bub3 mutant strain, stronger effect = higher value
Outline: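 Yeast carrying a defined mutation is treated with each compound, and growth is compared with that of vehicle-exposed cells to give inhibition.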

[6] = NCI Yeast Anticancer Drug Screen. Data for the mlh1 rad18 strain (AID 175); settings: S. cerevisiae mlh1 rad18 strain growth inhibition, stronger effect = higher value
Outline: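 Yeast w/ defined DNA-repair lesions; compound exposure; growth vs vehicle controls → % inhibition.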

[7] = at 5.0 µM (retest, dose inferred, filed as 0.5)
[8] = at 50.0 µM (retest, dose inferred, filed as 5.0)

In the case of `Cc1ccc2c(c1)NC(=O)C(N=[N+]=[N-])(c1ccccc1)C2=O` (stereo not given), the growth inhibition [1, 7] is reported as -25%, the growth inhibition [1, 8] is reported as 97% (active) and the growth inhibition ([1]; at 50.0 µM) is reported as 89.8% (active). For the same compound, the growth inhibition [2, 7] was -2%, the growth inhibition [2, 8] was 93% (active) and the growth inhibition ([2]; at 50.0 µM) was 91.3% (active). For the same compound, the growth inhibition [3, 7] was -1%, the growth inhibition [3, 8] was 97% (active) and the growth inhibition ([3]; at 50.0 µM) was 90.2% (active). The growth inhibition [4, 7] was 10%, the growth inhibition [4, 8] was 71% (active) and the growth inhibition ([4]; at 50.0 µM) was 91.3% (active). The growth inhibition [5, 7] was -7%, the growth inhibition [5, 8] was 98% (active) and the growth inhibition ([5]; at 50.0 µM) was 92.3% (active). For the same compound, the growth inhibition [6, 7] was -4%, the growth inhibition [6, 8] was 98% (active) and the growth inhibition ([6]; at 50.0 µM) was 70.4% (active).
In the case of `O=c1oc(-c2cc([N+](=O)[O-])cc([N+](=O)[O-])c2Cl)nc2ccccc12`, the growth inhibition [1, 7] is reported as 29%, the growth inhibition [1, 8] is reported as 50% and the growth inhibition ([1]; at 50.0 µM) is reported as 75.3% (active). For the same compound, the growth inhibition [2, 7] was 8%, the growth inhibition [2, 8] was 22% and the growth inhibition ([2]; at 50.0 µM) was 63.5%. For the same compound, the growth inhibition [3, 7] was 13%, the growth inhibition [3, 8] was 47% and the growth inhibition ([3]; at 50.0 µM) was 83.7% (active). It also gave a growth inhibition [4, 7] of 15%, a growth inhibition [4, 8] of 44% and a growth inhibition ([4]; at 50.0 µM) of 61.5%. The growth inhibition [5, 7] was 15%, the growth inhibition [5, 8] was 58% and the growth inhibition ([5]; at 50.0 µM) was 82.5% (active). The growth inhibition [6, 7] was 1%, the growth inhibition [6, 8] was 57% and the growth inhibition ([6]; at 50.0 µM) was 86.8% (active).
For `CC1=C(C(=O)Nc2cccc3ccccc23)C(c2cccc([N+](=O)[O-])c2)C(C(=O)Nc2cccc3ccccc23)=C(C)N1`, the growth inhibition [1, 7] was 27%, the growth inhibition [1, 8] was 40% and the growth inhibition ([1]; at 50.0 µM) was 76.2% (active). For the same compound, the growth inhibition [2, 7] was 22%, the growth inhibition [2, 8] was 50% and the growth inhibition ([2]; at 50.0 µM) was 60.2%. For the same compound, the growth inhibition [3, 7] was 7%, the growth inhibition [3, 8] was 32% and the growth inhibition ([3]; at 50.0 µM) was 77.1% (active). The growth inhibition [4, 7] was -3%, the growth inhibition [4, 8] was 14% and the growth inhibition ([4]; at 50.0 µM) was 70.6% (active). For the same compound, the growth inhibition [5, 7] was 34%, the growth inhibition [5, 8] was 58% and the growth inhibition ([5]; at 50.0 µM) was 81.5% (active). For the same compound, the growth inhibition [6, 7] was -22%, the growth inhibition [6, 8] was 23% and the growth inhibition ([6]; at 50.0 µM) was 88.1% (active).
With `O=C(O)CCC(c1ccccc1)(c1ccccc1)c1ccccc1` the growth inhibition [1, 7] was 66%, the growth inhibition [1, 8] was 99% (active) and the growth inhibition ([1]; at 50.0 µM) was 99.5% (active). The growth inhibition [2, 7] was 53%, the growth inhibition [2, 8] was 100% (active) and the growth inhibition ([2]; at 50.0 µM) was 99.7% (active). For the same compound, the growth inhibition [3, 7] was 54%, the growth inhibition [3, 8] was 99% (active) and the growth inhibition ([3]; at 50.0 µM) was 98.9% (active). The growth inhibition [4, 7] was -59%, the growth inhibition [4, 8] was 99% (active) and the growth inhibition ([4]; at 50.0 µM) was 99% (active). For the same compound, the growth inhibition [5, 7] was 80% (active), the growth inhibition [5, 8] was -50% and the growth inhibition ([5]; at 50.0 µM) was 99.5% (active). The growth inhibition [6, 7] was 64%, the growth inhibition [6, 8] was 99% (active) and the growth inhibition ([6]; at 50.0 µM) was 99.2% (active).
With `CCN(CC)P(=S)(c1ccccc1CCP(=S)(c1ccccc1)c1ccccc1)N(CC)CC` the growth inhibition [1, 7] was -6%, the growth inhibition [1, 8] was 34% and the growth inhibition ([1]; at 50.0 µM) was 91.2% (active). The growth inhibition [2, 7] was -3%, the growth inhibition [2, 8] was 21% and the growth inhibition ([2]; at 50.0 µM) was 98.6% (active). For the same compound, the growth inhibition [3, 7] was -6%, the growth inhibition [3, 8] was 62% and the growth inhibition ([3]; at 50.0 µM) was 97.6% (active). The growth inhibition [4, 7] was -1%, the growth inhibition [4, 8] was 11% and the growth inhibition ([4]; at 50.0 µM) was 96.8% (active). It also gave a growth inhibition [5, 7] of -2%, a growth inhibition [5, 8] of 41% and a growth inhibition ([5]; at 50.0 µM) of 59.6%. For the same compound, the growth inhibition [6, 7] was -4%, the growth inhibition [6, 8] was 32% and the growth inhibition ([6]; at 50.0 µM) was 97.1% (active).
In the case of `CN1COc2c(Cl)cc(Cl)cc2C1`, the growth inhibition [1, 7] is reported as -3%, the growth inhibition [1, 8] is reported as 85% (active) and the growth inhibition ([1]; at 50.0 µM) is reported as 76.2% (active). The growth inhibition [2, 7] was -2%, the growth inhibition [2, 8] was 45% and the growth inhibition ([2]; at 50.0 µM) was 57.2%. For the same compound, the growth inhibition [3, 7] was 0%, the growth inhibition [3, 8] was 91% (active) and the growth inhibition ([3]; at 50.0 µM) was -5.15%. It also gave a growth inhibition [4, 7] of -3%, a growth inhibition [4, 8] of 46% and a growth inhibition ([4]; at 50.0 µM) of -4%. The growth inhibition [5, 7] was -4%, the growth inhibition [5, 8] was 75% (active) and the growth inhibition ([5]; at 50.0 µM) was 45.5%. The growth inhibition [6, 7] was -1%, the growth inhibition [6, 8] was 86% (active) and the growth inhibition ([6]; at 50.0 µM) was 42.5%.
In the case of `O=C1CCCC/C1=C\c1ccc(Cl)c(Cl)c1`, the growth inhibition [1, 7] is reported as 12%, the growth inhibition [1, 8] is reported as 99% (active) and the growth inhibition ([1]; at 50.0 µM) is reported as 98.7% (active). For the same compound, the growth inhibition [2, 7] was 6%, the growth inhibition [2, 8] was 100% (active) and the growth inhibition ([2]; at 50.0 µM) was 98.6% (active). The growth inhibition [3, 7] was 47%, the growth inhibition [3, 8] was 100% (active) and the growth inhibition ([3]; at 50.0 µM) was 99% (active). For the same compound, the growth inhibition [4, 7] was 5%, the growth inhibition [4, 8] was 99% (active) and the growth inhibition ([4]; at 50.0 µM) was 95.9% (active). For the same compound, the growth inhibition [5, 7] was 9%, the growth inhibition [5, 8] was 99% (active) and the growth inhibition ([5]; at 50.0 µM) was 98.2% (active). For the same compound, the growth inhibition [6, 7] was 18%, the growth inhibition [6, 8] was 99% (active) and the growth inhibition ([6]; at 50.0 µM) was 99.2% (active).
Work on `CC1(C)OC2C(CO)OC(n3ncc(=S)[nH]c3=O)C2O1` (stereo not given) yielded a growth inhibition [1, 7] of -4%, a growth inhibition [1, 8] of 28% and a growth inhibition ([1]; at 50.0 µM) of -10.5%. It also gave a growth inhibition [2, 7] of -8%, a growth inhibition [2, 8] of 6% and a growth inhibition ([2]; at 50.0 µM) of 10.7%. For the same compound, the growth inhibition [3, 7] was 4%, the growth inhibition [3, 8] was 45% and the growth inhibition ([3]; at 50.0 µM) was -1.45%. For the same compound, the growth inhibition [4, 7] was -1%, the growth inhibition [4, 8] was 45% and the growth inhibition ([4]; at 50.0 µM) was -1.95%. For the same compound, the growth inhibition [5, 7] was 6%, the growth inhibition [5, 8] was 15% and the growth inhibition ([5]; at 50.0 µM) was 71% (active). It also gave a growth inhibition [6, 7] of -1%, a growth inhibition [6, 8] of 30% and a growth inhibition ([6]; at 50.0 µM) of -24.9%.
In the case of `O=P1(N2CCCCC2)N(Cc2ccc(Cl)cc2)CCCN1Cc1ccc(Cl)cc1`, the growth inhibition [1, 7] is reported as 59%, the growth inhibition [1, 8] is reported as 96% (active) and the growth inhibition ([1]; at 50.0 µM) is reported as 82% (active). For the same compound, the growth inhibition [2, 7] was 65%, the growth inhibition [2, 8] was 97% (active) and the growth inhibition ([2]; at 50.0 µM) was 51.5%. The growth inhibition [3, 7] was 11%, the growth inhibition [3, 8] was 97% (active) and the growth inhibition ([3]; at 50.0 µM) was 29.1%. The growth inhibition [4, 7] was 31%, the growth inhibition [4, 8] was 96% (active) and the growth inhibition ([4]; at 50.0 µM) was 63.2%. The growth inhibition [5, 7] was 49%, the growth inhibition [5, 8] was 96% (active) and the growth inhibition ([5]; at 50.0 µM) was 6.75%. The growth inhibition [6, 7] was 69%, the growth inhibition [6, 8] was 90% (active) and the growth inhibition ([6]; at 50.0 µM) was 76.8% (active).
`CSC1=Nc2ccccc2SC(c2ccccc2)C1c1ccccc1` (stereo not given) showed a growth inhibition [1, 7] of 4%, a growth inhibition [1, 8] of 14% and a growth inhibition ([1]; at 50.0 µM) of 20.1%. For the same compound, the growth inhibition [2, 7] was 0%, the growth inhibition [2, 8] was 15% and the growth inhibition ([2]; at 50.0 µM) was 29.3%. For the same compound, the growth inhibition [3, 7] was 6%, the growth inhibition [3, 8] was 17% and the growth inhibition ([3]; at 50.0 µM) was 67%. For the same compound, the growth inhibition [4, 7] was -3%, the growth inhibition [4, 8] was -9% and the growth inhibition ([4]; at 50.0 µM) was 84.7% (active). The growth inhibition [5, 7] was 5%, the growth inhibition [5, 8] was 7% and the growth inhibition ([5]; at 50.0 µM) was 53.3%. For the same compound, the growth inhibition [6, 7] was 3%, the growth inhibition [6, 8] was 8% and the growth inhibition ([6]; at 50.0 µM) was 63.9%.
